Measurements as given in the supplement of paper PMC3334620.
Whole data set: some 33,000 sequences, median “E-score (-0.5 to 0.5)” near -0.012, cut for the highest 2% near 0.29. The sample as a whole holds a higher share of the highest values than the screen did.

What follows are sequences tested against T1, Ybr033w (UniProt P38073) (assay: PBM E-score (8-mer binding enrichment) (E-score (-0.5 to 0.5)); higher = stronger / more preferred TF binding). Details: protein concentration: 200 nM; construct: GST-full length.
T1 sequence: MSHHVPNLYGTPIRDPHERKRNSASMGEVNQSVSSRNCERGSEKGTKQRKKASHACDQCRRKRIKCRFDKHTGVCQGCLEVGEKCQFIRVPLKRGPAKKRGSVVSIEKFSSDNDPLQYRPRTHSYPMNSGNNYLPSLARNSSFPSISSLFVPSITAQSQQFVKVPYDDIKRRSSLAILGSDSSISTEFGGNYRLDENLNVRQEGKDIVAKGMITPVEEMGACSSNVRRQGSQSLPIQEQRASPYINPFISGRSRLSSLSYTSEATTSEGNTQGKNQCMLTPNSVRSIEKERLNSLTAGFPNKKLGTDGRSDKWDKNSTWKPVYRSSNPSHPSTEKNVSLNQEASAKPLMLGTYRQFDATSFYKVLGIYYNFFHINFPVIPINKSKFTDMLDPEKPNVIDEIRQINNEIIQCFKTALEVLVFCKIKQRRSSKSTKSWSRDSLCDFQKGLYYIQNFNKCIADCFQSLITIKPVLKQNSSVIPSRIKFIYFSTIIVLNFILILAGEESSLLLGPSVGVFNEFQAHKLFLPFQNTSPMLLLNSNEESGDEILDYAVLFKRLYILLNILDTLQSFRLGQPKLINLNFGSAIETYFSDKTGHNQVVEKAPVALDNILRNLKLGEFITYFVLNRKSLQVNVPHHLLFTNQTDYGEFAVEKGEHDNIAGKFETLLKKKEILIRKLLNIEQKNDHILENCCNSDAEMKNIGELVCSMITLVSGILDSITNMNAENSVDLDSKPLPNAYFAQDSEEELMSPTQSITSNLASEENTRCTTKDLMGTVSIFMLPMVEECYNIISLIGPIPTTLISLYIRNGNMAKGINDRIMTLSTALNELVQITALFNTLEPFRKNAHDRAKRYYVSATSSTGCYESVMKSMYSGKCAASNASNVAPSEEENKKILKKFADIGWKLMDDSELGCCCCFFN
Description: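 Universal 'all 10-mer' protein binding microarrays (Agilent AMADID 015681) probed with GST-tagged S. cerevisiae TFs (full-length or DBD) made by in vitro transcription/translation (PURExpress), about 100-200 nM. Bound TF was detected with fluorescent anti-GST. Each ungapped 8-mer (which stands for itself and its reverse complement) is scored by the PBM enrichment score (E-score), a modified Wilcoxon-Mann-Whitney statistic from -0.5 to +0.5, computed with the Universal PBM Analysis Suite. Scale: above 0.35 generally sequence-specific binding.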

Row | Sequence | PBM E-score
1 | AAATGTTG | -0.0479
2 | CTGAACTA | 0.037
3 | GATTGTTA | 0.0997
4 | AAGTGAAT | 0.239
5 | ATATCAGA | 0.289
6 | GTCATTAA | 0.203
7 | AGCTGCCA | -0.135
8 | CGCCAGAG | -0.045
9 | GCAAAATA | 0.287
10 | AATATATG | 0.204
11 | AACAAAAT | 0.291
12 | ATACAAAT | 0.252
13 | CCGCGTGC | -0.231
14 | AACATAAC | 0.281
15 | GATAAACC | 0.236
16 | ATTCTGGC | -0.217
17 | ATAATAAT | 0.305
18 | AGATACAA | 0.292
19 | GCAATATA | 0.123
20 | CCTATTAA | 0.139
21 | GAATACTA | 0.204
22 | ACTACTAA | 0.173
23 | CTTAATAC | 0.136
24 | CCAAAAAA | 0.332
25 | CCCGAGGC | -0.329

Row | Sequence | PBM E-score
26 | CGGATGAG | -0.0297
27 | ACAGCCCG | -0.175
28 | CATCCTGC | -0.163
29 | TCTTGAAA | 0.319
30 | CATGCGAG | -0.217
31 | CTCAAGTA | 0.0799
32 | CATAACTC | 0.0871
33 | CCGGAATA | 0.412
34 | ACAACTGT | 0.106
35 | ATGATTTA | 0.253
36 | AATAATGG | 0.162
37 | GGTAATTA | 0.175
38 | AAATTTAT | 0.228
39 | TAAATACA | 0.229
40 | ACTAGTCT | -0.0233
41 | CAGTGCCG | -0.105
42 | CGAGACCA | -0.0425
43 | ATTTAGGC | 0.117
44 | CAAAATAG | 0.0554
45 | GTCCGGAA | 0.19
46 | CTTAAACA | 0.104
47 | AAATTTAC | 0.263
48 | AATAGTGG | 0.0387
49 | AACAGATA | 0.096
50 | AAAAAAAT | 0.248

Row | Sequence | PBM E-score
51 | GGCCTTGA | -0.0647
52 | GCTGCTCA | -0.11
53 | CCGGATTA | 0.34
54 | GAAAAATC | 0.381
55 | TCAAGAGA | 0.0989
56 | AATATTAT | 0.335
57 | AAATAGAG | 0.247
58 | CCTGCTCA | -0.156
59 | ATAAAATG | 0.219
60 | ACAATAAT | 0.341
61 | TAATATGA | 0.284
62 | CCGGAAAC | 0.14
63 | AGCGTCCA | -0.13
64 | CTAAATGC | 0.0943
65 | GGGAATAA | 0.355
66 | AAATTATA | 0.215
67 | CAGTTGAA | 0.00266
68 | AAAATTAG | 0.179
69 | CCTAAAAG | -0.226
70 | ATAATTTC | 0.314
71 | AATATTCG | 0.161
72 | AGTTAATA | 0.336
73 | AGGATTAT | 0.306
74 | GGGAAAAC | 0.0792
75 | AAATTGAC | 0.108

Row | Sequence | PBM E-score
76 | AAAATGGA | 0.197
77 | ATATTCAA | 0.3
78 | TCACCTAA | 0.0978
79 | AAGATAAA | 0.257
80 | CACCAGTC | -0.196
81 | CGTATAAA | 0.291
82 | AACACAAC | 0.116
83 | ATTGATCA | 0.051
84 | AAATTTAG | 0.278
85 | AATAGTGC | 0.123
86 | TTGGAAAA | 0.298
87 | ACAATCCG | 0.0606
88 | ATATATTA | 0.306
89 | ACATAATC | 0.205
90 | GAAGGCTA | 0.0975
91 | ACAATTCG | 0.0965
92 | TATCAATA | 0.257
93 | CCCACCAC | -0.0659
94 | AAGTCTAT | -0.00931
95 | AGTTAGAA | 0.0705
96 | AAACTTAA | 0.259
97 | GATAAAGC | 0.159
98 | AACATAAA | 0.11
99 | ACAGAAAT | 0.137
100 | ATTGTTTG | 0.118

Row | Sequence | PBM E-score
101 | AATAGTAG | 0.201
102 | GACATTAA | 0.166
103 | GATTTCGA | -0.0493
104 | AAGCAACC | 0.0073
105 | AGCGATTG | -0.0938
106 | CTTTTCGC | 0.241
107 | ACTGGATG | -0.0668
108 | GGCTAGGA | -0.106
109 | AAAATCAA | 0.221
110 | AGTAATAC | 0.222
111 | AAATAAGA | 0.16
112 | AATCTTAC | 0.137
113 | GTGCGGTA | -0.0389
114 | GCATCGAC | -0.0951
115 | CTATGATA | 0.113
116 | ACCTATGC | -0.0454
117 | GACACTAC | -0.0871
118 | ATAATCAT | 0.292
119 | CTCTTCGA | 0.0693
120 | GTTAATAA | 0.329
121 | AGTCCAGC | -0.114
122 | ATTATTAG | 0.152
123 | ATTGTCTA | 0.144
124 | GATTTCCC | 0.0546
125 | GCAAAGTA | 0.113

Row | Sequence | PBM E-score
126 | AAATATCG | 0.247
127 | AAATATAT | 0.339
128 | AAAAAGTA | 0.283
129 | AATCGTCA | -0.0213
130 | ACTAGTCG | -0.166
131 | AATTGTCC | 0.163
132 | TATAAAAA | 0.253
133 | ACAACCAG | 0.102
134 | AAGTAATG | 0.141
135 | AAAAGACA | 0.292
136 | CTTTCTCC | -0.103
137 | ACACCTGA | -0.0619
138 | CGGAATAA | 0.468
139 | GATAGGAC | -0.188
140 | GAGTCGAA | 0.173
141 | CACCGACG | -0.0189
142 | AACAATTG | 0.115
143 | AATAAATT | 0.314
144 | AAAGATAC | 0.12
145 | CAGTCACG | -0.248
146 | CCCACAAA | 0.0286
147 | AAATTAAT | 0.314
148 | ATTTTCTC | 0.201
149 | AACTTGGT | 0.168
150 | GACGTCAA | -0.013

Row | Sequence | PBM E-score
151 | CAAAATTA | 0.182
152 | ATTCCACA | 0.335
153 | CAAATATC | 0.269
154 | CGAGGGAA | -0.0841
155 | AGAGTAAG | 0.126
156 | GGAACGAA | 0.104
157 | TAATACTA | 0.362
158 | AATTTCTA | 0.209
159 | GGGGAACA | 0.00453
160 | CTGCACAG | -0.0409
161 | GATGCATC | 0.0586
162 | AGTTGGAT | 0.288
163 | AGGAACAT | 0.399
164 | ACATGTTC | 0.0642
165 | GATTAATA | 0.328
166 | ATGACAAT | 0.293
167 | TAATATAA | 0.379
168 | CTTATATA | 0.334
169 | CCTTGAAA | 0.0714
170 | AATCCAAG | 0.228
171 | CTGGAAGA | 0.189
172 | AAGGAAAA | 0.398
